Compounds without any hit were thinned out: in the full panel of roughly 83,000, 20% have a hit.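 Negative percent growth values reflect cell death: -40 means 40% of the cells present at the start died, and -100 means all died.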 Unmarked numbers belong to inactive results. Active and inactive are the calls of the source. Rule for the calls: active = growth percent below 10; inactive = the rest.

The test system of the assay is HL-60(TB) leukemia. The assay can be described thus: NCI-60 one-dose screen, 48 h (100 = growth as untreated, 0 = no growth, -100 = all killed). The settings on record: 10 µM unless noted.
Turning to `CCCCN1CCN(c2ccc3nc(-c4ccc5nc(-c6ccc(OC)c(OC)c6)[nH]c5c4)[nH]c3c2)CC1`, the growth is -25.1% (active).

With `Fc1ccc(Nc2ncnc3ccc(-c4cn[nH]c4)cc23)cc1Cl`, the growth is 83.7%.

On to `COc1ccc(S(=O)(=O)N2CCCCC2)cc1NC(=O)c1[nH]c(C)c2c1CCCCC2=O`, for which the growth is -10.9% (active).

Take `C=C(c1ccc(OC)c(/C=C/C(=O)c2ccc3c(c2)OCO3)c1)c1cc(OC)c(OC)c(OC)c1`: the growth was 10.3%.

As to `COc1cc(NCCC2CCCCN2)c2ncccc2c1OC` (stereo not given), the growth is 0.805% (active).

With `Cc1cc(C)nc(NS(=O)(=O)c2ccc(Nc3ccc4c5c(n(CCCN(C)C)c(=O)c4c3)-c3ccccc3C5=O)cc2)n1`, the growth was 70.6%.

As to `COc1cccc(Cc2cc(-c3ccccc3)nn(CC(=O)c3ccccc3)c2=O)c1`, the growth was 69.4%.

Take `Nc1c(-c2nc3ccccc3c(=O)[nH]2)nnn1-c1ccc(Cl)cc1`: the growth was 94%.

Regarding `CC(=O)c1ccc(N=C(C#N)C2=C(O)c3ccccc3C2=O)cc1`, the growth is 86.2%.

Regarding `CC(=O)OCCC/C(=C\c1ccc2ccccc2c1)[N+](=O)[O-]`, the growth is -61% (active).

Consider `COc1ccc(-c2nn(-c3ccc(NC(=O)c4cc(Cl)cc(Cl)c4)cc3)cc2-c2ccncc2)cc1Cl`, for which the growth is 20.3%.

In the case of `CCOC(=O)C(=Cc1ccc(C#N)cc1)C(=O)OCC`, the growth was -33.2% (active).

Turning to `Cc1ccccc1OCC(O)COc1ccccc1C`, the growth was 128%.

Take `N#Cc1cnn(C(=O)c2nn(-c3ccc(Cl)cc3)cc2O)c1N`: the growth was -50.1% (active).

For `Cc1ccc(-c2c3c(N)nc(-c4ccncc4)nc3nc3c2c(C)nn3-c2ccccc2)cc1`, the growth was 97%.

Turning to `COc1ccc(C2N(c3cc(OC)c(OC)c(OC)c3)C(=O)C2(F)F)cc1F` (stereo not given), the growth was 0.936% (active).

Consider `C[C@H](NC(=O)c1c(N)nn2cccnc12)c1cc2cccc(C#Cc3cnn(C)c3)c2c(=O)n1-c1ccccc1`, for which the growth was -18.2% (active).

Take `N=c1n(Cc2ccccc2)c(N)cc(=O)n1Cc1ccccc1`: the growth is 11.3%.

Consider `Cn1c2ccccc2c2c3[nH]c(=O)[nH]c(=O)c3c3c4ccccc4n(C)c3c21`, for which the growth was 48.9%.

Consider `NC(=S)Nc1ccc2c(c1)Cc1ccccc1-2`, for which the growth is 77.4%.

In the case of `COc1cccc(-c2nc3sccn3c2-c2ccnc(NCCNS(=O)(=O)c3ccc(C(F)(F)F)cc3)c2)c1`, the growth was 14.9%.

As to `O=C(O)CCCl`, the growth was 107%.

For the compound `CCCC(O)Cn1ncc(C(=O)OCC)c1NC(=O)NCc1cccc(F)c1` (stereo not given), the growth was 59.2%.

For `CN(C)c1nc(-c2ccco2)n2nc(-c3ccco3)cc2n1`, the growth is 97.3%.

In the case of `O/N=C1\c2ccccc2-c2ccc(F)cc21`, the growth is 92.3%.

`COc1ccc(-c2n[nH]nc2-c2cc3ccccc3s2)cc1O`: the growth was 2.49% (active).

Turning to `COc1cccc(NC(=O)Nc2ccc(Nc3ncnc4sc5c(c34)CCN(C(=O)CCl)C5)cc2)c1`, the growth was 90%.

Consider `N=C(N)c1ccc(-c2ccc(-c3ccc(Cl)cc3Cl)s2)cc1`, for which the growth was -45.1% (active).

For `N=C(N)c1ccc(-c2ccc(-c3cccs3)s2)s1`, the growth is -62% (active).

As to `O=C1NC(=Nc2ccc(S(=O)(=O)Nc3nccs3)cc2)S/C1=C\c1coc2ccccc2c1=O`, the growth is 107%.

On to `Cc1oc2ccc(O)c(CN3CCCCCC3)c2c1C(=O)Nc1ccc(C(F)(F)F)cc1`, for which the growth was 83%.

Regarding `O=C(NC1CCNCC1)c1[nH]ncc1NC(=O)c1c(Cl)cccc1Cl`, the growth is -31.8% (active).

`CCOC(=O)[C@@H]1CCCN(S(=O)(=O)c2ccc(S(=O)(=O)N(CC)CC)c(F)c2)C1`: the growth was 81.4%.

For the compound `COc1ccc(N/C=C/C2=[N+](C)c3ccccc3C2(C)C)c(OC)c1`, the growth is 99.3%.

For the compound `COc1ccc(CNC(=O)C(=O)[C@H](Cc2ccccc2)NC(=O)c2[nH]c3ccccc3c(=O)c2C)cc1`, the growth was 110%.

With `N#CCCc1c[nH]c2ccccc12`, the growth is 99.3%.

`Cc1nc2cc(Nc3nc(Nc4ccc(F)cc4)nc(N4CCCC4)n3)ccc2n1Cc1ccccc1`: the growth is -41.5% (active).

Turning to `COc1ccc(NC(=O)c2ccc(C(=O)Nc3ccc(OC)cc3OC)cc2)c(OC)c1`, the growth was 88.5%.

Turning to `O=C1NC(=O)c2ncccc21`, the growth is 115%.

As for `COc1cccc(/C(C#N)=C/c2nc3c(N4CCOCC4)nc(Cl)nc3n2C)c1`, the growth was -32% (active).

Source of the values: PubChem BioAssay (NCI).
